Source: PubChem BioAssay (National Center for Advancing Translational Sciences (NCATS))
Only some compounds are listed: those with a hit (about 2.9% of all), similar ones and a draw of the others.
Nrf2 inh: blocks Nrf2 signaling. A549 ARE-Fluc reporter, luciferase luminescence, 18-24 h. Potency, µM (highest dose often 46 µM), for inactives: at the highest dose activity change, negative = inhibition, most hits filed as inhibitors. 2.1% of 360,000 active. AID 504444; also: % is scaled to controls: 0 for no effect and ±100 for the full control effect; nearly all actives have a fitted effect of over 60% in size
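A549 ARE_Fluc cells, 5000/well, 5% FBS OPTI-MEM; compounds in dose-response, 18-24 h at 37 °C/5% CO2; CellTiter-Fluor viability read (Ex 405/Em 525), then BugLite luciferase luminescence = Nrf2 activity.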
ATXN2 expr inh: ATXN2 expression inhibition; HEK-293 ATXN2-luciferase reporter, luminescence, 24 h; Potency, µM (series often up to 57 µM), for inactives: at the top dose activity change, negative = inhibition, most hits filed as inhibitors; 0.72% of 360,000 active; AID 1745845; also: % is scaled to controls: 0 for no effect and ±100 for the full control effect; nearly all actives have a fitted effect of over 55% in size
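qHTS (up to 57 uM final) was run with 24 h compound exposure of reporter cells at 37 °C. Each well was multiplexed: SteadyGlo luminescence measured ATXN2-luciferase expression after a fluorogenic Gly-Phe-AFC viability readout (25 uM final).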
A549 viability: A549 cytotoxicity, counter-screen for Nrf2 inhibitors; Potency, µM (top dose mostly 46 µM), for inactives: top-dose activity change, negative = cytotoxicity, actives largely listed as inhibitors; 0.16% of 390,000 active; AID 504648; A549 ARE-Fluc cells, CellTiter-Fluor viability, 18-24 h; also: % is scaled to controls: 0 for no effect and ±100 for the full control effect
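A549 ARE_Fluc cells in 5% FBS OPTI-MEM were exposed to compounds in concentration-response for 18-24 h at 37 deg C. Viability was read by CellTiter-Fluor fluorescence (Ex 405/Em 525) after 30 min, before the luciferase read.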
S2 tox: cell viability loss in ATXN counter-screen; S2 cells (HEK-293 line with an ATXN2-luciferase reporter) viability, CellTiter-Fluor protease fluorescence, 24 h; Potency, µM (top dose mostly 56.7 µM), actives largely listed as cytotoxic; 0.49% of 400,000 active; AID 651635; also: nearly all actives have a fitted effect of over 40% in size
Nrf2 activator: Nrf2 pathway activation. AID 624171. AREc32 ARE-luciferase reporter (MCF7-derived line), luminescence, 24 h. Potency, µM (highest dose often 46.1 µM), without a hit: top-dose activation, most hits filed as activators. 0.31% of 410,000 active; also: % of control where 0% means no effect; nearly all actives have a fitted effect of over 65% in size
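AREc32_Fluc, 1000 cells/well, OPTI-MEM + 5% FBS, o/n 37 deg C 5% CO2; 23 nL cpd by pin tool, 24 hr; Steady-Glo 30 min RT, luminescence.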
The depositor's hits bear a star; i = inactive; ? = inconclusive; . = no result given; ! = not confirmed by another sample. Calls follow the shape of the dose curve; as a rule, active = well fitted curve in the direction sought with a large enough effect; inconclusive = small, poorly fitted or top-dose-only effect, or another doubt; inactive = no such curve, though single readings can be large; an effect the other way counts as inactive or inconclusive. Potency is read from the fitted curve at half-maximal effect.

SMILES | Nrf2 inh | ATXN2 expr inh | A549 viability | S2 tox | Nrf2 activator
Cc1ccc(S(=O)(=O)/C(=C/Cl)NC(=O)c2ccccc2)cc1 | 18µM* | 10µM* | -7% | ? | ?
COC1=CC(=O)C(OC)=C(OC)C1=O | 2% | ? | -6% | 25µM* | -3%
COc1ccc2[nH]c3c(c2c1)CCN1C(=O)N([C@@H](C)C(=O)NCCc2ccc(OC)c(OC)c2)C(=O)[C@]31C | ? | -18% | 6% | i | 5%
O=c1c2cc(F)ccc2sn1-c1ccccc1Cl | . | ? | . | 22µM* | ?
O=C(CC(c1ccccc1)c1cc(Br)ccc1O)NCc1ccco1 (stereo unspecified) | . | 2% | 0% | i | 3%
CCOc1ccc(NC(=O)CN(C)C(=O)CCc2ccccc2Cl)cc1OCC | 3% | 5% | 0% | i | 0%
O=C(CCS(=O)(=O)c1ccc(F)cc1)Nc1nc(-c2ccncc2)cs1 | -6% | . | -4% | . | 16µM*
Cc1ccccc1C(=O)NNC(=S)NC(=O)c1ccc(Cl)cc1Cl | 23µM* | -9% | ? | i | 2%
O=C1N[C@@H](c2ccccc2)COC(=O)[C@@H](Cc2ccc(F)cc2)CC/C=C/C[C@@H]1CC(=O)N(CCO)Cc1ccccc1 | ? | ? | -25% | 18µM* | 1%
C=C(C(=O)c1ccccc1)C(CC(=O)c1ccccc1)c1ccccc1 (stereo unspecified) | 23µM* | 25µM* | ? | ? | 4%
CCCN(CCC)CCCNC(=O)c1cc2c(-c3ccc(Cl)cc3)nn(C)c2s1 | -12% | ? | ? | 25µM* | 23%
O=C(NCC1(O)CCCCC1)C1CCC(=O)N(Cc2ccccc2F)C1 (stereo unspecified) | -7% | 8% | 9% | i | 0%
CC(C)CCn1c(=O)c(C(=O)N/N=C/c2cccc(F)c2)c(O)c2ccccc21 | 12% | 2% | 2% | i | 0%
COc1cccc(C(=O)Nc2nc(-c3nnn(-c4cc(C)ccc4C)c3C)ns2)c1 | ? | 8% | -19% | i | 2%
CCc1ccc(NC(=O)CSc2nc(-c3ccccc3)no2)cc1 | -5% | . | -11% | . | 13%
O=C(NNC(=O)c1ccccc1F)c1ccc2[nH]c(=O)c(=O)[nH]c2c1 | ? | -1% | 0% | i | ?
Cn1c(=O)c(=O)n(C)c2cc(S(=O)(=O)N3CCCC3C(=O)NCc3ccco3)ccc21 (stereo unspecified) | 14% | . | 1% | i | 0%
COc1cc(Cl)ccc1OCc1cc(C(=O)NCC(C)c2ccccc2)no1 (stereo unspecified) | 8% | 0% | 6% | i | 0%
CCCCNc1c(-c2ccc(OC)c(SC(C)CC)c2)nc2ccc(C)cn12 (stereo unspecified) | ? | 13µM*! | ? | 11µM* | -2%
COCCn1c2c([n+](Cc3cnccn3)c1C)C(=O)c1ccccc1C2=O | . | 0.054µM* | . | . | .
O=C(CN1CCN(c2ccccn2)CC1)N(c1ccccc1)c1ccc2ccccc2c1 | -18% | -15% | -4% | ? | 0%
C=CCN1C(=O)/C(=C\C=C2\N(C)c3ccccc3C2(C)C)SC1=S | -12% | 1% | ? | ? | 0%
CC(C)(C)OC(=O)N[C@@H](Cc1ccccc1)C(=O)NCC1CCC(C(=O)N[C@@H](CCC(N)=O)C(=O)O)CC1 (stereo partly specified) | 6% | 0% | 7% | i | 0%
O=C(c1cccc(F)c1)N1CCC(N2CCCCCC2)CC1 | -15% | -4% | 2% | i | 0%
Cn1cc(C2=C(c3c4n(c5ccccc35)CCC(CN)C4)C(=O)NC2=O)c2ccccc21 (stereo unspecified) | . | 24µM* | . | . | .
SMILES | Nrf2 inh | ATXN2 expr inh | A549 viability | S2 tox | Nrf2 activator
Cc1ccc(-n2ncc3c(NNC(=O)c4ccco4)ncnc32)cc1Cl | ? | 5% | -5% | i | -1%
CCc1cccc(NS(=O)(=O)c2ccc3c(c2)n(C)c(=O)c(=O)n3C)c1 | -24% | . | 13% | . | 0%
COc1ccc(C(=O)N/N=C/c2cccc3cccnc23)cc1 | ? | 22µM* | -15% | i | 0%
CCOC(=O)C1CCN(CC(=O)c2c(C)n(C)c3ccc(OC)cc23)CC1 | -1% | -18% | 7% | i | 2%
O=S(=O)(c1ccc2nc(Cl)c(Cl)nc2c1)N1CCN(S(=O)(=O)c2c(F)cccc2F)CC1 | -13% | . | 0% | . | .
CC(=O)N1CCN(C(=O)c2ccc(OC3CCN(Cc4ccccn4)CC3)cc2)CC1 | 3% | 2% | 2% | i | 0%
COc1ccc(NC(=O)C2CCN(c3nc(-c4ccc(OC)cc4)no3)CC2)cc1 | -8% | -9% | -1% | i | -2%
Oc1ccccc1/C=N/Nc1nccnc1Cl | ? | ? | -17% | ? | 6%
O=C(N/N=C/c1ccc([N+](=O)[O-])s1)C(O)c1ccccc1 (stereo unspecified) | 5.2µM* | ? | ? | ? | -1%
CCn1cc2nc(SCc3ccc(C)cc3)n(CCc3ccccc3)c(=O)c2n1 | 21µM* | ? | ? | i | -1%
CCOCCn1c(N2CCN(c3ccccc3)CC2)nc2c1c(=O)n(C)c(=O)n2C | 0% | -2% | -11% | i | 0%
Nc1ccccc1SC(CC(=O)c1ccccc1)c1cccc([N+](=O)[O-])c1 (stereo unspecified) | . | . | . | . | 5µM*
COc1ccc(OC)c2c1C(=O)C(Cl)=C(Cl)C2=O | -3% | 7.1µM* | ? | 7.9µM* | -1%
CCN(C(=O)COC(=O)C1CCC(C(C)(C)C)CC1)c1c(N)n(Cc2ccccc2)c(=O)[nH]c1=O (stereo unspecified) | 13µM* | ? | -20% | . | 0%
CN1/C(=C\C=C2/SC(=S)N(CC(=O)O)C2=O)C(C)(C)c2ccccc21 | 4.1µM* | . | 9.2µM* | i | 1%
CN(C)/C=C/C(=O)c1ccncc1 | -21% | -7% | -21% | i | 2%
COc1cc(Cl)c(NC2=CC(=O)C(=O)c3ccccc32)c(OC)c1 | ? | ? | ? | 25µM* | -1%
O=S(=O)(c1ccc(F)cc1)N1CCC(n2c(C(F)(F)F)nc3cccnc32)CC1 | 21µM* | -5% | -1% | i | 3%
O=c1oc2ccccc2nc1/C=C(O)/C=C/c1ccc(F)cc1 | 11% | 11% | -7% | i | 18µM*
O=C(NCc1ccccc1)Nc1cccn(Cc2ccccc2)c1=O | ? | 1% | -2% | i | 7%
COc1cc(C(=O)Nc2ccc3oc(-c4cccnc4)nc3c2)cc(OC)c1OC | ? | -27% | -2% | i | 0%
CC(=O)Nc1ccc(C(=O)OCC(=O)NC(=O)NCc2ccccc2)cc1 | . | . | . | i | -1%
CCc1ccc(OCC(O)CN2CCC(CN3C(=O)c4cccc5cccc(c45)C3=O)CC2)cc1 (stereo unspecified) | -9% | 25µM* | 2% | . | -1%
